# Gal4-VP16 FLuc: VP16 counterscreen qHTS for inhibitors of ROR gamma transcriptional activity. Drosophila S2 Gal4-VP16 UAS-luciferase, luminescence, 20 h. Potency, µM (top dose mostly 53.6 µM), actives largely listed as inhibitors. 310,000 compounds, 3.5% hits. AID 2546, 2010;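 further: Gal4-VP16 expression switched on by copper sulfate through the metallothionein promoter; nearly all actives have a fitted effect of over 50% in size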
# DT40 TDP1 CPT: qHTS for Inhibitors of human tyrosyl-DNA phosphodiesterase 1 (TDP1): qHTS in cells in presence of CPT; chicken DT40 Tdp1-/-;hTDP1 cells + 20 nM CPT, ATP luminescence, 48 h; Potency, µM (titrated, usually from 46.2 µM), actives largely listed as inhibitors; 420,000 compounds, 12% hits; AID 686979, 2013; further: nearly all actives have a fitted effect of over 55% in size
#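 Chicken DT40 Tdp1-/- cells stably complemented with human TDP1 were seeded at 400 cells/well in medium containing 20 nM camptothecin, exposed to pin-transferred compounds, and grown at 37 °C for at least 48 hr. Viability was read as ATP luminescence.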
# RORgamma inh: qHTS for inhibitors of ROR gamma transcriptional activity; Drosophila S2 Gal4-RORgamma UAS-luciferase reporter, 20 h; Potency, µM (titrated, usually from 53.6 µM), hits mostly inhibitors; 310,000 compounds, 5.4% hits; AID 2551, 2010; further: nearly all actives have a fitted effect of over 60% in size
#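 Drosophila S2 cells stably expressing Gal4-DBD/mouse RORγ fusion under metallothionein promoter plus UAS-luciferase; compound 1 h, then 700 uM CuSO4 induction for 20 h at ambient temperature; inhibition read as reduced luminescence.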
# ELG1 repair inh: qHTS screen for small molecules that inhibit ELG1-dependent DNA repair in human embryonic kidney (HEK293T) cells expressing luciferase-tagged ELG1; Potency, µM (top dose mostly 46.1 µM), usual class: inhibitors; HEK293T ELG1-luciferase reporter, luminescence, 16 h; DNA damage induced by 5-fluorouridine; 330,000 compounds, 2.3% hits; further: nearly all actives have a fitted effect of over 55% in size
#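 Quantitative HTS, concentration-response format. 2,000 cells/well co-treated with 5-fluorouridine and compound, 16 hr in 5% CO2 at 37 °C; ONE-Glo luminescence read after 30 min.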
# ALOX12 inh: Primary qHTS assay for inhibitors of human arachidonate 12S-lipoxygenase (ALOX12): Round 2; 580,000 compounds, 1.1% hits; Potency, µM (top dose mostly 108 µM), actives largely listed as inhibitors; purified 12hLO, xylenol orange hydroperoxide absorbance
# Target sequence (P18054 whole entry, looked up): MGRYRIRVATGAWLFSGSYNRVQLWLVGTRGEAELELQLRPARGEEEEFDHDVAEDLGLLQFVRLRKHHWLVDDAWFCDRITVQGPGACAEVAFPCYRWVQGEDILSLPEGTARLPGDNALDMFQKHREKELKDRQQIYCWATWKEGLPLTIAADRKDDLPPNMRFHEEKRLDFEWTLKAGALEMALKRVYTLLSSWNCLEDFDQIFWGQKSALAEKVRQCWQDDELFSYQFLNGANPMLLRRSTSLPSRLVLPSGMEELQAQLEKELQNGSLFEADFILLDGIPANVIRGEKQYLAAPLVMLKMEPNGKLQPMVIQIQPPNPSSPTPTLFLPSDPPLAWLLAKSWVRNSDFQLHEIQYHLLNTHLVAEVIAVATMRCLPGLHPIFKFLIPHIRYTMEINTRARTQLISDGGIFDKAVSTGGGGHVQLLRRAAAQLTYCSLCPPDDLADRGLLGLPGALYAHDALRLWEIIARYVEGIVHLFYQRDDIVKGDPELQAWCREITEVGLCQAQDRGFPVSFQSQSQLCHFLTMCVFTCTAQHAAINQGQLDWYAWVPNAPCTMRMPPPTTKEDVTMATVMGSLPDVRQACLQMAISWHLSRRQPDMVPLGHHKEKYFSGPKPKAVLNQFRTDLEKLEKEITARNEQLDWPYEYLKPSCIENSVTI
#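 Purified human 12hLO at 150 nM in 25 mM Hepes, 0.01% Triton X-100, pH 7.0, preincubated 15 min at room temperature with compound. Reaction started with 40 uM arachidonic acid, 30 min at room temperature. Hydroperoxide measured by Fe-xylenol orange, 573/405 nm absorbance ratio.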
# DT40 TDP1 no CPT: qHTS for Inhibitors of human tyrosyl-DNA phosphodiesterase 1 (TDP1): qHTS in cells in absence of CPT | DT40 Tdp1-/- hTDP1 cells, no CPT, ATP luminescence, 48 h | Potency, µM (top dose mostly 46.2 µM), actives largely listed as inhibitors | 420,000 compounds, 15% hits; further: nearly all actives have a fitted effect of over 55% in size
#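 A cellular qHTS used chicken DT40 cells lacking endogenous Tdp1 but carrying stably transfected human TDP1. Compounds were applied without camptothecin, and cell growth kinetics were judged by ATP-dependent luminescence after ≥48 hr.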
# Numbers stand for hits; 0 = inactive; ? = inconclusive; - = no result shown; [ ] = another dose, or the depositor's remark. Hits are enriched below; roughly 15% of the tested compounds scored in any of these assays. The call rests on the fitted dose curve; in most records, active means well fitted curve in the direction sought with a large enough effect; inconclusive means small, poorly fitted or top-dose-only effect, or another doubt; inactive means no such curve, though single readings can be large; an effect the other way counts as inactive or inconclusive.
SMILES,Gal4-VP16 FLuc,DT40 TDP1 CPT,RORgamma inh,ELG1 repair inh,ALOX12 inh,DT40 TDP1 no CPT
CCCCCn1c(CCNC(=O)c2cccc(C)c2)nc2ccccc21,-,21µM,-,-,0,18µM
O=c1c(-c2ccco2)nc2ccccc2n1/C=C(/c1ccc(C(F)(F)F)cc1)n1c(=O)[nH]c2ccccc21,-,-,-,-,16µM,-
Cc1ccc(NC(=O)Nc2ccc(F)c(Cl)c2)cc1,0,?,0,?,0,23µM
CCOC(=O)c1cc(-c2ccccc2)n(CCC(=O)NCCc2ccc(C)cc2)c1C,-,14.6µM,-,-,0,8.2µM
CCOc1cc(N2CCOCC2)c(OCC)cc1NC(=O)c1c(-c2ccccc2)noc1C,-,?,-,?,0,0
CS(=O)(=O)c1ccc(C(=O)OCC(=O)Nc2cc(C(F)(F)F)ccc2Cl)cc1[N+](=O)[O-],-,11.2µM,-,-,-,?
Cc1cc(C)nc(Nc2n[nH]c(COc3ccccc3)n2)n1,0,?,0,?,0,18µM
CC(C)CCC(=O)N1C[C@@H](CO)[C@H](c2nc(-c3ccncc3)no2)C1,-,-,-,-,0,-
COc1cccc(/C=N/NC(=O)c2ccccc2N(Cc2ccccc2)S(=O)(=O)c2ccccc2)c1OC,0,23µM,0,?,0,18µM
O=c1c2cc(C(F)(F)F)ccc2sn1-c1ccccc1,-,5.2µM,-,-,0,5.2µM
CCCCNc1c(-c2ccc(OC)c(SC3CCCCC3)c2)nc2cc(C)ccn12,-,21µM,-,?,?,15µM
COCn1c(=O)c2c(nc(SC3=NCCS3)n2Cc2ccccc2C)n(COC)c1=O,0,23µM,0,18µM,0,?
COCCCn1c(=S)[nH]c2sc3c(c2c1=O)CCCC3,1µM,?,0.79µM,0,?,0
O=C(COC(=O)CSc1ccc([N+](=O)[O-])cc1)NCCC1=CCCCC1,-,0,-,0,?,0
COc1c(CNCC(O)COc2c(C)cccc2C)c(C)nn1C (stereo not drawn),-,-,-,-,0,-
CCOc1cc(N2CCOCC2)c(OCC)cc1NC(=O)C(C)C,0,0,0,0,0,0
NC(=S)Nc1nc2ccccc2[nH]c1=O,0,-,?,0,?,-
COCCn1c(C)cc(C(=O)CSc2nc3ccc(Cl)cc3[nH]2)c1C,-,-,-,-,0,-
CCC(=O)NC(c1ccccc1)c1cccs1 (stereo not drawn),-,-,-,-,0,-
COc1cc(C(=O)NC(=S)NNC(=O)c2ccc3c(c2)OCO3)cc(OC)c1OC,0,?,?,16µM,0,?
COc1ccc(OC)c(NS(=O)(=O)c2ccc(-c3cc(C)no3)s2)c1,-,1.3µM,-,-,0,0.58µM
CCOC(=O)c1cccc(NC(=O)C2CCN(S(=O)(=O)c3ccc4c(c3)oc(=O)n4C)CC2)c1,-,?,-,-,0,21µM
NC(N)=Nc1nc(C2COc3ccccc3O2)cs1 (stereo not drawn),0,?,?,?,0,?
CCOc1ccc(CCN2C(=O)C(=O)N([C@@H](CC(C)C)CN3CCC[C@H]3CN3C(=O)C(=O)NC[C@@H]3CC(C)C)C[C@@H]2Cc2ccc(O)cc2)cc1,-,16µM,-,-,0,?
COc1cc2c(cc1NC(=O)CCC(=O)O)oc1ccccc12,0,0,0,0,0,0
SMILES,Gal4-VP16 FLuc,DT40 TDP1 CPT,RORgamma inh,ELG1 repair inh,ALOX12 inh,DT40 TDP1 no CPT
Cc1cc(C)nc(Nc2nc(-c3ccccc3)c3ccccc3n2)n1,-,-,-,-,0,-
CCC1CN(C(=O)c2ccc3ccccc3n2)CCC(=O)N1Cc1ccccc1 (stereo not drawn),-,-,-,-,0,-
CC(=O)c1ccc(S(=O)(=O)N2CCn3cccc3C2c2ccc(C)cc2)cc1 (stereo not drawn),-,21µM,-,-,0,?
Cc1ccc2nc(NC(=O)CSCC(=O)OCC(=O)c3ccccc3)sc2c1,2.24µM,0,5.01µM,0,0,0
NC(=S)Cc1ccccc1Cl,0,0,10µM,0,0,0
Cc1ccc(CNC(=O)c2ccc(NC(=O)c3cc4c(=O)[nH]c(C)cn4n3)cc2)cc1,-,-,-,-,0,-
Cc1ccc(-c2c(C#N)c(N)nc3c2CCCCC3)o1,0,?,0,0,?,0
Cc1ccc(C(C)C)c(OCC(=O)Nc2ccc3c(c2)nc(CN2CCCC2)n3C)c1,0,?,?,13µM,0,15µM
CCc1ccccc1NC(=O)N1CCCC(Cn2cnc3cccnc32)C1 (stereo not drawn),-,-,-,-,0,-
Cc1cccc2sc(N(CCN(C)C)C(=O)/C=C/c3cccs3)nc12,?,16.4µM,?,0,?,18.4µM
COc1ccc(/C=N/Nc2cc(C)nc3c(C)cccc23)cc1,?,?,?,0,?,21µM
N#Cc1nc(-c2ccc(F)cc2)oc1NC1CCCCC1,-,-,-,-,0,-
Cc1ccc(S(=O)(=O)N(C)CC(=O)Nc2cccc3c2CCCC3)cc1,0,0,?,0,0,?
CCc1nc2c(c(-c3ccc(O)cc3)n1)CCN(Cc1ccccc1C(F)(F)F)CC2,-,-,-,-,0,-
Cc1oc(-c2ccc(C(F)(F)F)cc2)nc1CN(C)C(C)c1cccs1 (stereo not drawn),-,-,-,-,0,-
CCCCN(C)c1c(C)nc2ccc(C(=O)NCc3ccc(OC)cc3)cn12,-,13µM,-,-,0,13µM
c1ccc(Cn2c(CNc3nc4ccccc4n3CCN3CCCCC3)nc3ccccc32)cc1,?,?,?,?,0,?
COc1ccc(Cc2nnc(-c3cccc(C)c3)o2)cc1OC,?,?,?,0,-,?
COc1cccc(-n2ccn(Cc3cccc(Cl)c3)c(=O)c2=O)c1,-,-,-,-,0,-
CCN(CC(=O)NCCc1ccc(S(N)(=O)=O)cc1)Cc1nc2ccccc2c(=O)[nH]1,20µM,20.6µM,6.31µM,0,0,?
CCC(=O)N1CCC(C(NC(=O)c2ccccc2C)C(=O)NCC(C)C)CC1 (stereo not drawn),-,-,-,-,0,-
C[Si](C)(C)C#Cc1ccccc1NC(=S)Nc1ccccc1,?,-,14.1µM,-,-,-
COc1ccccc1-n1c(Cc2cccs2)n[nH]c1=S,0,0,10µM,0,0,0
COc1ccccc1/C=C/C(=O)NC(=S)Nc1ccc(S(=O)(=O)N(C)c2ccccc2)cc1,0,?,13µM,0,0,23µM
NS(=O)(=O)c1ccc(NCc2ccccc2OCc2ccc(F)cc2)cc1,0,?,?,?,0,18µM
Cc1ccsc1/C=N/N=C(c1ccccc1)c1ccccc1,-,-,-,-,0,-
O=C(Cc1cccc(NC(=O)C2CCCN(C(=O)C3CCC3)C2)c1)Nc1ccc(C(=O)N2CCOCC2)cc1 (stereo not drawn),-,0,-,-,0,0

# Screening data deposited in PubChem by National Center for Advancing Translational Sciences (NCATS).
